Data taken from the supplement of paper PMC10338343.
± gives the standard deviation.

What was measured:
[1] = system: MILI (PIWIL2) piRISC loaded with L1MC piRNA (26 nt); test: pre-steady-state target cleavage rate (min^-1); guide: L1MC piRNA 5'p-UAACUAAAUACUAUGCAAGCUGUAGG; higher = faster piRNA-guided slicing of the target
Method in brief: (§1)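 The pre-steady-state cleavage rate was obtained by Cleave-'n-Seq with a burst-and-steady-state fit. A transcribed, DNA-blocked target RNA library (0.1 nM) was mixed with 1 nM active affinity-purified piRISC carrying one synthetic guide, with or without 500 nM GTSF1 partner protein, in HEPES–potassium acetate buffer at 33 °C for 0–8 or 0–960 min. Uncleaved targets were sequenced and normalised to depth and to weakly complementary targets, with three trials pooled and k3 capped at 0.0001 min^-1.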

[2] = system: EfPiwi piRISC loaded with L1MC piRNA (26 nt); test: pre-steady-state target cleavage rate (min^-1); auxiliary factor: 500 nM Ephydatia muelleri Gtsf1; guide: L1MC piRNA 5'p-UAACUAAAUACUAUGCAAGCUGUAGG; MIWI and MILI are mouse PIWI proteins and EfPiwi is from a freshwater sponge; tags in brackets are library labels; higher = faster piRNA-guided slicing of the target
Method in brief: as §1

[3] = auxiliary factor: 500 nM mouse GTSF1

Sequence | pre-steady-state target cleavage rate [1, 3] | pre-steady-state target cleavage rate [2] | pre-steady-state target cleavage rate ([1]; auxiliary factor: none (no GTSF1))
UCCUGGAACAGCUUGCAUAGUAUUUAUGUUA | 0.127 ± 0.018 | 0.0035 ± 0.002 | 
UCCUCGUACAGCUUGCAUAGUAUUUAGAUA | 0.177 ± 0.025 | 0.00437 ± 0.0019 | 
UCCUCCUACAGCUUGCAUAGUUAUUAGUUA | 0.0492 ± 0.015 | 0.0094 ± 0.0036 | 
UCCUGGAUCAGCUUGCAUAGUAAUUAGAUA | 0.0994 ± 0.025 | 0.00275 ± 0.0021 | 
UCCUCCUACAGCUUGCAUAGUAUUUACAUA | 0.177 ± 0.041 | 0.00441 ± 0.0028 | 
UCCUGCUACAGCUUGCAUAGUAUAUACAAA | 0.0701 ± 0.019 | 0.00238 ± 0.0022 | 
UCCUCCUAGAGCUUGCAUAGUAUUUUCAAA | 0.0731 ± 0.019 | 0.00252 ± 0.0022 | 
UCCUCCUACAGGAUGCAUAGUAUUUUCAAA | 0.0564 ± 0.017 | 0.00259 ± 0.0025 | 
UCCUGCUACAGGUUGCAUAGUAUUUAGAAA | 0.0337 ± 0.011 | 0.00261 ± 0.0014 | 
UCCUCCUACAGCUUGCAAACUAUUUAGUUA | 0.0393 ± 0.0078 | 0.00937 ± 0.0039 | 
UCCUGGAUGAGCUUCCAUAGUAUUUAGUAA | 0.0143 ± 0.0073 | 0.00253 ± 0.0019 | 
UCCUCCUACUGCUUGCAUAGUAUUUACUUA | 0.0701 ± 0.013 | 0.00299 ± 0.0029 | 
UCCUCCUUCAGCUUGCAUAGUAUUUUCAAA | 0.115 ± 0.022 | 0.00259 ± 0.0024 | 
UCCUCCUACUGCUUGCAUAGUAUUUACAAA | 0.0424 ± 0.011 | 0.0028 ± 0.0021 | 
UCCUCCUACAGCUUGCAUAGUAUUAUCUAA | 0.187 ± 0.045 | 0.00413 ± 0.0033 | 
UCCUGCUACAGCUUGCAUAGUAUUUGUUA | 0.124 ± 0.028 | 0.00505 ± 0.002 | 
UCCUGGAUCAGCUUGCUUAGUAUUUACAAA | 0.0696 ± 0.019 | 0.00612 ± 0.0047 | 
UCCUCCUACAGCUUGCAUAGUAUUAUCAAA | 0.0973 ± 0.021 | 0.00273 ± 0.0027 | 
UCCUGGUAGUGCUUGCAUAGUAUUUAGAAA | 0.0343 ± 0.013 | 0.00197 ± 0.0017 | 
UCCUGGAUGAGCUUGCAUAGUAUUUAGCUUA | 0.104 ± 0.026 | 0.00409 ± 0.0018 | 
UCCUCCUACAGCUUGCAUAGUAAAAAGUUA | 0.0965 ± 0.016 | 0.00301 ± 0.0021 | 
UCCUGGAACUCCUUGCAUAGUAUUUAGAAA | 0.162 ± 0.029 | 0.00313 ± 0.0019 | 
UCCUCCUACAGCUUGCAAUAGUAUUUAGUUA | 0.0415 ± 0.01 | 0.0427 ± 0.014 | 
UCCUCCUACAGCAUGCAUAGUAUUUAGAAA | 0.211 ± 0.03 | 0.00473 ± 0.002 | 
UCCUCCUACAGCUUGCAUAGUUAAUAGUUA | 0.0685 ± 0.022 | 0.00703 ± 0.0035 | 
UCCUGCUACUGCUUGCAUAGUAUUUACAAA | 0.0206 ± 0.0071 | 0.00262 ± 0.0024 | 
UCCUCCUACAGCUUGCAUACUAUUUACUUA | 0.0688 ± 0.016 | 0.00621 ± 0.0047 | 
UCCUCCUACAGCUUGCAUAGUUUUUAGAAA | 0.0703 ± 0.019 | 0.00527 ± 0.0024 | 

Sequence | pre-steady-state target cleavage rate [1, 3] | pre-steady-state target cleavage rate [2] | pre-steady-state target cleavage rate ([1]; auxiliary factor: none (no GTSF1))
UCCUGGUACUGCUUGCAUAGUAUUUAGAUA | 0.0302 ± 0.014 | 0.00378 ± 0.0019 | 
UCCUCCUACAGCUUGCAUAGUAUAUAGUAA | 0.147 ± 0.023 | 0.00441 ± 0.002 | 
UCCUGGAUCAGCUUGCUUAGUUUUUAGUUA | 0.0369 ± 0.011 | 0.00518 ± 0.0042 | 
UCCUGCUACAGCUUGCAUAGUAAUUAGUAA | 0.133 ± 0.025 | 0.00441 ± 0.0018 | 
UCCUGGAUGAGCUUGCAUAGUAUUUCGUUA | 0.0995 ± 0.028 | 0.00352 ± 0.0019 | 
UCCUCCUACAGCUUGCAUAGUUUUUACAAA | 0.0506 ± 0.013 | 0.00552 ± 0.0037 | 
UCCUCCUACAGCUUGCAUACUAUUAAGUUA | 0.0631 ± 0.019 | 0.00391 ± 0.0027 | 
UCCUGGAACACGUUGCAUAGUAUUUAGUAA | 0.254 ± 0.036 | 0.00365 ± 0.0034 | 
UCCUGGAACAGGUUGCAUAGUAUUUAGAUA | 0.136 ± 0.025 | 0.00362 ± 0.0019 | 
UCCUGCUUCAGCUUGCAUAGUAUUUAGAAA | 0.195 ± 0.037 | 0.00434 ± 0.0021 | 
UCCUCCUACAGCUUGCAUAGUUUUUAGUAA | 0.0743 ± 0.015 | 0.005 ± 0.0022 | 
UCCUGGUACUGCUUGCAUAGUAUUUUCAAA | 0.0112 ± 0.0064 | 0.00285 ± 0.0022 | 
UCCUGCAUGAGCUUGCAUAGUAUUUACAAA | 0.0926 ± 0.026 | 0.00266 ± 0.0017 | 
UCCUGCAACAGCUUCCAUAGUAUUUAGUUA | 0.112 ± 0.03 | 0.00273 ± 0.0014 | 
UCCUGGAACAGCUUGCAUAGUUUUUAGUAA | 0.0664 ± 0.015 | 0.00724 ± 0.0029 | 
UCCUGGAUGUGCUUGCAUAGUAUUUAGAAA | 0.0532 ± 0.013 | 0.00293 ± 0.0018 | 
UCCUCGUACAGCUUGCAUAGAAUUUAGUUA | 0.0473 ± 0.0079 | 0.00771 ± 0.0018 | 
UCCUCCUACAGCUUGCAUAGUAUUUACUAA | 0.114 ± 0.027 | 0.00569 ± 0.003 | 
UCCUGCUACAGCUUGCAUACUAAUUAGUUA | 0.0334 ± 0.0091 | 0.00252 ± 0.0014 | 
UCCUGGUACAGCUUGCUUAGUAUUAAGUUA | 0.163 ± 0.041 | 0.00311 ± 0.0027 | 
UCCUGCUACAGCUUGCAUAGUAUUUCGUUA | 0.132 ± 0.033 | 0.00379 ± 0.0018 | 
UCCUGGAACAGCUUGCAUUGUAUUUAGAAA | 0.115 ± 0.028 | 0.00376 ± 0.0021 | 
UCCUGCUACAGCUAGCAUAGUAUUUACUUA | 0.351 ± 0.051 | 0.00364 ± 0.0025 | 
UCCUGGAACAGCUUGCAUAGUAUUUAGCUUA | 0.195 ± 0.047 | 0.00529 ± 0.0018 | 
UCCUCCUACAGGAUGCAUAGUAUUUAGAAA | 0.0838 ± 0.015 | 0.00396 ± 0.0014 | 
UCCUGGUACAGCUUGCAUAGUAUAAAGUAA | 0.0705 ± 0.02 | 0.00243 ± 0.0022 | 
UCCUGGAUGUCGAACGUUAGUAUUUUCAAA [g6:g13:cont:t1A] |  | < 0.0001 | < 0.0001
